Among all 3,600 compounds or so, about 900 (25%) were called active. No rule for the calls is given here. These entries were drawn from the full list. Measured potencies and affinities stand elsewhere.
What follows are compounds tested against Protein Tat (Human immunodeficiency virus type 1 group M subtype B (isolate HXB2)) (UniProt P04608) (assay: HIV-1 Tat–TAR interaction blockers – biochemical, fluorescence polarization, FAM-labeled TAR RNA, counter-screen for Vif-APOBEC3G degradation inhibitor project, dose response (AID 1117361)). Details: Tat-TAR RNA binding; series mostly up to 100 µM.

Structure (SMILES) | outcome
CC(C)CN(C(=O)CN1CCN(S(=O)(=O)c2ccccc2)CC1)c1c(N)n(CC(C)C)c(=O)[nH]c1=O | inactive
CN(C(=O)CSc1nnc(N)s1)c1c(N)n(Cc2ccccc2)c(=O)[nH]c1=O | inactive
Cc1cccc(N2CCN(CC(=O)Nc3nccs3)CC2)c1C | inactive
COC(=O)CSc1nnc(CNC(=O)c2ccccc2OC)n1-c1ccc(OC)cc1 | inactive
CS(=O)(=O)N1CCCC(C(=O)NCCCN2CCC(Cc3ccccc3)CC2)C1 (stereo unspecified) | inactive
O=C1C2C3CC(C(Br)C3Br)C2C(=O)N1c1ccccn1 (stereo unspecified) | inactive
CCOc1ccc2nc(N3CCCC(C(=O)NCCCN4CCOCC4)C3)sc2c1 (stereo unspecified) | inactive
COc1cc(OC)c2ccc(=O)oc2c1C(CCN1CCCC(C)C1)c1ccc2c(c1)OCO2 (stereo unspecified) | inactive
O=C1C(Cc2ccccc2)SC(=Nc2ccccc2)N1c1ccccc1 (stereo unspecified) | inactive
COc1ccc2[nH]c(C(=O)O)c(CCN3C(=O)c4cccc([N+](=O)[O-])c4C3=O)c2c1 | inactive
COc1ccc2nc(NNC(=O)c3cc(=O)c4ccccc4o3)sc2c1 | inactive
Cc1ccc2cc3c(NC(=O)c4cccnc4)nn(C)c3nc2c1 | inactive
O=C1C2CCCN2C(c2ccccc2)N1c1nccs1 (stereo unspecified) | inactive
O=C1NN(c2cccc(Br)c2)C(=O)/C1=C\c1ccccc1 | inactive
CCCCc1cc(=O)oc2cc(OCC(=O)N(CC)CC)c(Cl)cc12 | inactive
Cc1ccccc1C(=O)NCC(=O)OC(C)C(=O)NC(C)CCc1ccccc1 (stereo unspecified) | inactive
CC(C)(C)n1nc2c(c1NC(=O)c1ccc(Br)o1)CS(=O)C2 (stereo unspecified) | inactive
O=C(Nc1cccc(OC(F)(F)F)c1)c1ccc(Br)o1 | inactive
Cc1cc(C)c2nc(SCC(=O)NCCN3C(=O)CSC3=O)cc(C)c2c1 | inactive
CCN(CC)CCNC(=O)Cc1c(C(=O)O)n(C)c2ccccc12 | inactive
COc1ccc(NC(=O)CN2CCC(C(N)=O)CC2)cc1 | inactive
O=c1cc(CO)oc(C(Nc2ccccn2)c2ccc(F)cc2)c1O (stereo unspecified) | inactive
OCCNc1ccc(Cl)cc1 | inactive
O=C(c1ccco1)N1CCN(C(=O)c2cn(-c3ccccc3)nc2-c2ccccc2)CC1 | inactive

Structure (SMILES) | outcome
O=C(c1ccco1)N1CCN=C1SCc1cccc(Cl)c1 | inactive
CC(C)(C)c1cc(C(C)(C)C)cc(S(=O)(=O)CCc2ccccn2)c1 | inactive
C#CC(=O)N(c1cc(OC)ccc1OC)C(C(=O)NC1CCCC1)c1cccs1 (stereo unspecified) | inactive
CCOC(=O)Nc1nnc(-c2ccccc2OC)s1 | inactive
COc1ccccc1-c1c(C)[nH]n2c(=O)c(Cc3ccccc3)c(C)nc12 | inactive
O=C(O)Cn1c(SC2CCCCC2)nc2ccccc21 | inactive
Cc1nn(Cc2ccc(Cl)cc2)c(C)c1NC(=O)c1cc(-c2ccc3c(c2)OCO3)on1 | inactive
Cc1cc(C)cc(NC(=O)CN2CCC(NC(=O)Cc3ccccc3)CC2)c1 | inactive
CC(C)c1ccc(-c2nc(N3CCCC3)nc3n[nH]c(N)c23)cc1 | inactive
N#Cc1ccc(N2CCN(C(=O)c3cccc(F)c3)CC2)c(F)c1 | inactive
CC(C)Oc1ccc2ccccc2c1C=O | inactive
Cc1cc(C)n2nc(SC(C)C(=O)N3CCCC3)nc2n1 (stereo unspecified) | inactive
Oc1ccc(/C=N/N=C/c2ccc(O)c(O)c2)cc1O | inactive
Cc1nc(OCc2ccccc2)c2ccccc2n1 | inactive
COc1ccc(CCNCc2ccc(OCc3ccccc3)cc2)cc1 | inactive
O=c1cc(CSc2ccccn2)c2ccccc2[nH]1 | inactive
Cc1ccnc(N2CCCC(C(=O)Nc3cc(F)ccc3C)C2)n1 (stereo unspecified) | inactive
Cn1c(=O)c2c(ncn2CCCNC2=CC(C)(C)CC(=O)C2)n(C)c1=O | inactive
N=C1C(c2nc3ccccc3c(=O)[nH]2)=C(O)CN1c1ccccc1 | inactive
C/C(=N\OCC(=O)Nc1ccc2c(c1)OCCO2)c1ccc2c(c1)OCCO2 | inactive
O=C(Nc1ccc2c(c1)OCCO2)C1CCC1 | inactive
COc1ccc(-c2cc(C(=O)NCCCn3ccnc3)no2)cc1OC | inactive
O=C(CSc1nnc(CCCO)n1-c1ccccc1)NCCc1ccccc1 | inactive
CCc1ccc(N(C2C=CS(=O)(=O)C2)S(=O)(=O)c2ccc(C)cc2)cc1 (stereo unspecified) | inactive

Structure (SMILES) | outcome
O=C(c1cnn2c(C(F)F)cc(C3CC3)nc12)N1CCc2ccccc2C1 | inactive
Cc1cc(F)ccc1S(=O)(=O)Nc1ccccc1C(=O)Nc1ccc2[nH]c(=O)[nH]c2c1 | inactive
CN(C)CCNC(=O)C(=O)c1c(-c2ccccc2)cc2ccccn12 | inactive
Cc1ccccc1OCC(=O)NN1Cc2ccccc2C1=N | inactive
CCN1C(=O)c2ccccc2S(=O)c2ccc(C(=O)NC3CC3)cc21 (stereo unspecified) | inactive
CCCCC(=O)NCCNC(=O)c1cc(OCC(F)(F)F)ccc1OCC(F)(F)F | inactive
CC(C)NC(=O)c1cc(-c2ccco2)nn1-c1ccc(Cl)cc1 | inactive
COc1ccccc1NC(=O)N1CCCC1C(=O)NC1CCCCC1 (stereo unspecified) | inactive
Cc1[nH]c(=O)nc(NN=Cc2ccc(Cl)cc2)c1C(=O)Nc1ccc(Cl)cc1 | inactive
CN1C(=O)CSc2ccc(NC(=O)NCc3cccnc3)cc21 | inactive
O=C(Nc1nc2ccc(Cl)cc2s1)C1CCCO1 (stereo unspecified) | inactive
Nc1c2c(nc3ccccc13)CCC2 | inactive
COc1cc(NC(=O)c2cccs2)c(OC)cc1NC(=O)CCn1nnc2ccccc21 | inactive
O=C(CS(=O)(=O)c1cn(Cc2ccc(F)cc2)c2ccccc12)N1CCCCC1 | inactive
O=C(N/N=C/c1ccc(OC(=O)c2cccs2)cc1)c1cccc(F)c1 | inactive
O=C(Nc1ccccc1-c1nnn(CC(=O)N2CCc3ccccc3C2)n1)C1CCC1 | inactive
CC(=O)n1nc(-c2ccc(Cl)cc2)nc1NCc1ccco1 | inactive
CNc1nc(Sc2cccc(C(F)(F)F)c2)cc(C(F)(F)F)n1 | inactive
O=C(CCN1C(=O)c2ccccc2C1=O)NCc1ccco1 | inactive
O=C1CSC(c2nn(-c3ccccc3)cc2-c2cc3ccccc3oc2=O)N1Cc1ccco1 (stereo unspecified) | inactive
CC(=O)N1CCCc2cc(S(=O)(=O)N(C)CCC#N)ccc21 | inactive
CCOC(=O)c1c(NC(=O)CCN2CCOCC2)sc(C)c1-c1ccccc1 | inactive
CCc1c(C)[nH]c(=S)c(C#N)c1C | inactive

From PubChem BioAssay AID1117361 (Southern Research Institute, 2015)
